Laboratory results taken from PubChem BioAssay (NCI).
The panel holds about 83,000 compounds, 20% with a hit somewhere; the sample as a whole holds those more often.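 Method: cells in 96-well plates; compound added at one concentration; 48 h incubation; percent growth measured; values under 10 scored active.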 Active and inactive are the calls of the source.

test system: HCT-116 colon; experiment: NCI-60 one-dose screen, 48 h (100 = growth as untreated, 0 = no growth, -100 = all killed); conditions: 10 µM unless noted

Compound | growth
CCCCOc1ccc(C(N)Cc2ccccc2)cc1 (stereo not given) | 86.4% (inactive)
Nc1c(F)cc(-c2nc3cc(F)ccc3[se]2)cc1F | 37.1% (inactive)
Nc1ccc(OCCNS(=O)(=O)c2cccc(S(=O)(=O)F)c2)c(Cl)c1 | 95.2% (inactive)
Cn1cc(-c2csc(-c3cn(CCCCN4CCCCC4)c4ccc(F)cc34)n2)c2cccnc21 | 94.9% (inactive)
CCCCCCCC(=O)OCC(=O)[C@]1(O)Cc2c(O)c3c(c(O)c2[C@@H](OC2CC(N)C(O)C(C)O2)C1)C(=O)c1c(OC)cccc1C3=O (stereo not given in full) | -73.4% (active)
CCCCCN(CCCCC)CC(O)c1cc(Cl)ccc1OC (stereo not given) | 4.09% (active)
CC12CC=CCC1CCC1C2CCC2(C)C(c3ccc(=O)oc3)CCC12O (stereo not given) | -67.1% (active)
COC(=O)[C@@H](C)C[C@H](Cc1ccccc1)NC(=O)c1csc([C@@H](C[C@H](C(C)C)N(C)C(=O)[C@@H](NC(=O)CN(C)C)C2CC2)OC(C)=O)n1 | 3.84% (active)
CCCCNC(c1ccc(Cl)cc1)C(O)c1ccc(Cl)cc1 (stereo not given) | 5.84% (active)
C=CCn1cc(C=C2C(=O)N(C)C(=O)N(C)C2=O)c2ccccc21 | 100% (inactive)
COc1ccc2nc(NC(=O)COc3cc(/C=C\c4cc(OC)c(OC)c(OC)c4)ccc3OC)sc2c1 | 12.6% (inactive)
O=C1CN=C(c2ccc(Cl)cc2)c2sccc2N1 | 101% (inactive)
COP(=O)(OC)C(O)c1ccc(Cl)cc1 (stereo not given) | 94.7% (inactive)
C=CC[Se]C(=O)c1ccccc1OC(C)=O | 5.71% (active)
C[C@]12CCc3sc(-c4ccccc4O)nc3C1=CC[C@@H]1[C@@H]2CC[C@]2(C)C(=O)CC[C@@H]12 | 104% (inactive)
